TDP1 cell CPT = growth inhibition of DT40 Tdp1-/-;hTDP1 cells with camptothecin (screen for TDP1 inhibitors); actives 12% (n = 420,000); AID 686979; chicken DT40 Tdp1-/-;hTDP1 cells + 20 nM CPT, ATP luminescence, 48 h; Potency, µM (doses to about 46.2 µM), actives largely listed as inhibitors; also: nearly all actives have a fitted effect of over 55% in size
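Chicken DT40 Tdp1-/- cells stably complemented with human TDP1 were seeded at 400 cells/well in medium containing 20 nM camptothecin, exposed to pin-transferred compounds, and grown at 37 °C for at least 48 hr. Viability was read as ATP luminescence.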
HT1080-NT tox = kills 2HG-producing HT-1080-NT fibrosarcoma cells; HT-1080-NT fibrosarcoma viability, CellTiter-Glo ATP luminescence, 48 h; Potency, µM (top dose mostly 46.1 µM), hits mostly cytotoxic; actives 1.6% (n = 360,000); AID 686970;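 also: NT is the 2HG producing partner of a matched IDH1 knockdown line; nearly all actives have a fitted effect of over 55% in size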
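Viability of the 2HG-overproducing fibrosarcoma line after 48 hours of compound exposure at 37 degrees C was determined by luminescence with CellTiter-Glo, and concentration-effect curves were then fitted and categorized.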
HT1080 IDH1KD tx = HT-1080 IDH1 knockdown cell toxicity (counter line); HT-1080 IDH1 knockdown viability, ATP luminescence, 48 h; Potency, µM (highest dose often 46.1 µM), usual class: cytotoxic; actives 2% (n = 360,000)
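Knockdown cells (IDH1KD HT-1080) received compounds 2 h after plating at 750 cells/well and were kept 48 h at 37 °C in 5% FBS RPMI. A CellTiter-Glo luminescence read gave % activity for curve fitting.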
IL1B secr inh = inhibitors of inflammasome signaling (IL-1 beta secretion); AID 743279; activity change, % at 57.5 µM; actives 4.7% (n = 360,000); THP-1 LPS/ATP IL-1B secretion, AlphaLISA, 16 h; hits give low values; in the data active = activity change below about -50%; inconclusive = mostly about -30% to -49%
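THP-1 cells pretreated 1 hr with compounds (up to 57.5 uM final), then stimulated with LPS (250 ng/mL final) plus ATP (1.25 mM final); secreted IL-1B measured by AlphaLISA after 16 hr, decreased signal indicating inhibition.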
12-LOX inh = ALOX12 (human) lipoxygenase inhibition; Potency, µM (highest dose often 108 µM), hits mostly inhibitors; P18054; actives 1.1% (n = 580,000); purified 12hLO, xylenol orange hydroperoxide absorbance
Target sequence (P18054 whole entry, looked up): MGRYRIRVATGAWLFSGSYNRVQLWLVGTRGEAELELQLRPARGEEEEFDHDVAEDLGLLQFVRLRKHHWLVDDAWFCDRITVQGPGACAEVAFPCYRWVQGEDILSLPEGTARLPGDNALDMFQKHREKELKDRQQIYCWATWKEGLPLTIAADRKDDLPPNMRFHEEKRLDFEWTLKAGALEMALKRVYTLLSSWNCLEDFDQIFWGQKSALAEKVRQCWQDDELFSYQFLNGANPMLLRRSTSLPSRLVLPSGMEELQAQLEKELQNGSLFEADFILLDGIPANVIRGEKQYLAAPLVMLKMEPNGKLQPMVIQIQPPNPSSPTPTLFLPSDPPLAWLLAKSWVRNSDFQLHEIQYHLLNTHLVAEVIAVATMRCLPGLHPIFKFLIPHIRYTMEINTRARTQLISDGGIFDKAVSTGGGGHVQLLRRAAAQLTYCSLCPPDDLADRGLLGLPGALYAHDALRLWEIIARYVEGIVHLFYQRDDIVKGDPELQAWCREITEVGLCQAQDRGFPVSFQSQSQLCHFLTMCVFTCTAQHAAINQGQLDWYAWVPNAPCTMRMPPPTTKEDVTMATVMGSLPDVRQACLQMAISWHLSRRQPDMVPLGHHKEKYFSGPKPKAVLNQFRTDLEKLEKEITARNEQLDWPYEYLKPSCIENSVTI
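Purified human 12hLO at 150 nM in 25 mM Hepes, 0.01% Triton X-100, pH 7.0, preincubated 15 min at room temperature with compound. Reaction started with 40 uM arachidonic acid, 30 min at room temperature. Hydroperoxide measured by Fe-xylenol orange, 573/405 nm absorbance ratio.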
TDP1 cell noCPT = qHTS for Inhibitors of human tyrosyl-DNA phosphodiesterase 1 (TDP1): qHTS in cells in absence of CPT. Potency, µM (highest dose often 46.2 µM), hits mostly inhibitors. actives 15% (n = 420,000). AID 686978, 2013. DT40 Tdp1-/- hTDP1 cells, no CPT, ATP luminescence, 48 h; also: nearly all actives have a fitted effect of over 55% in size
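Readout: luminescence from CellTiter-Glo after 30 min in the dark at RT. Cells: DT40 Tdp1-/- with stable hTDP1, 400/well. Exposure: compounds alone, ≥48 hr, 37 °C.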
Numbers stand for hits; n = inactive; u = inconclusive; x = no result shown; ! = a repeat was not active; [ ] = another dose, or the depositor's remark. Many of the other results were omitted from the sample, so hits are more common in it than they were. Unless noted, calls follow the shape of the dose curve; as a rule, active = well fitted curve in the direction sought with a large enough effect; inconclusive = small, poorly fitted or top-dose-only effect, or another doubt; inactive = no such curve, though single readings can be large; an effect the other way counts as inactive or inconclusive.

SMILES | TDP1 cell CPT | HT1080-NT tox | HT1080 IDH1KD tx | IL1B secr inh | 12-LOX inh | TDP1 cell noCPT
Cc1cccc(CN2CCN(C3CN(Cc4cn(Cc5cccc(Cl)c5)nn4)S(=O)(=O)C3)CC2)c1 (centres undefined) | 18.4µM | n | n | n | u | 14.6µM
COc1ccc(-c2cc(N)n(S(=O)(=O)c3ccc(F)cc3)n2)cc1OC | 18µM | n | n | n | n | 12µM
CC(=O)Nc1ccc(S(=O)(=O)N2CCN(CCc3ccccc3)CC2)cc1 | n | n | n | n | n | n
Clc1ccc(-n2nnnc2-c2ccccc2)cc1 | n | n | n | n | n | n
CCOc1ccc(CNCc2ccccn2)cc1OCC | x | x | x | x | n | x
Cc1ccc(COc2cccc(C3C4=C(CCCC4=O)OC4=C3C(=O)CCC4)c2)cc1 | x | x | x | x | n | x
CC1(C)Cc2ccccc2-c2n[nH]c(=S)n21 | u | 14µM | 11µM | n | u | 23µM
Cn1c(NCc2ccccc2F)nc2cc(-c3ccccc3)sc2c1=O | 18µM | u | n | n | n | 21µM
O=c1[nH]c(/C=C\c2ccc(O)cc2)nc(O)c1[N+](=O)[O-] | n | n | n | n | u | n
COCCNc1nc(Nc2ccc(C#N)cc2)c2sccc2n1 | 21µM | u | n | n | n | 16µM
COc1cc(OC)cc(C(=O)Nc2nc3ccccc3[nH]2)c1 | 21µM | n | n | n | n | 29µM
CCCC1CCC(c2ccc(-c3ccc(OC(F)F)c(F)c3)cc2)CC1 (centres undefined) | x | x | x | x | n | x
CCOc1ccc2nc(N3C(=O)/C(=C/c4ccccc4)NC3=S)sc2c1 | 23µM | n | n | n | n | u
O=C(NC(=S)NNC(=O)c1ccccc1O)c1cccs1 | 23µM | u | n | n | u | 26µM
CCCNC(=O)c1cc(C2CCCN(C(=O)c3cc(C(C)(C)C)nn3C)C2)on1 (centres undefined) | u | n | n | n | n | u
CCCCCC(=O)N1C[C@@H](n2cc(C3CC3)nn2)[C@H](O)C[C@@H]1c1ccc(C)cc1 | u | n | n | n | u | 13µM
Cc1cc(C)cc(OCC(=O)Nc2sc3c(c2C(=O)N2CCOCC2)CCCC3)c1 | x | x | x | x | n | x
COc1ccc(OC)c(S(=O)(=O)N2CCCC2C(=O)N2CCc3ccccc3C2)c1 (centres undefined) | 15µM | n | n | n | n | 23µM
Cc1nc(-c2ccc(NC(=O)C3CCCCC3)cc2)cs1 | n | n | n | n | n | 20.6µM
COC[C@@H]1CN(Cc2cccc(OC)c2OC)C[C@H]1c1ccccn1 | x | x | x | x | n | x
CC1CCN(S(=O)(=O)c2ccc(C(=O)Nc3ccccc3-c3nc4ccccc4[nH]3)cc2)CC1 | u | n | n | n | n | u
CCCn1c(=N)n(CC(O)c2ccco2)c2ccccc21 (centres undefined) | u | n | n | n | n | u
CN(C)C(=O)c1ccc(NC(=O)Cn2nc(-c3ccc(Cl)cc3)c3ccccc3c2=O)cc1 | x | x | x | x | n | x
CCc1ccc(-c2csc(NC(=O)C3=COCCO3)n2)cc1 | 12µM | n | n | n | n | u
CC(C)c1ccc(C(=O)NCCc2c[nH]c3ccccc23)cc1 | x | x | x | x | n | x
SMILES | TDP1 cell CPT | HT1080-NT tox | HT1080 IDH1KD tx | IL1B secr inh | 12-LOX inh | TDP1 cell noCPT
CCn1ccnc1CN(C)c1nccc(-c2ccc(C)nc2C)n1 | x | x | x | x | n | x
Nc1cc(=O)[nH]c(SCc2ccc(Cl)cc2Cl)n1 | 8.2µM | n | n | n | n | 7.3µM
O=C(CCc1ncc(-c2ccc(Cl)cc2)o1)N1CCC(C(=O)N2CCOCC2)CC1 | x | x | x | x | n | x
Cc1cccc(NC(=S)NCc2ccc3c(c2)cc(C)n3C)c1C | 11.6µM | n | n | n | 35.5µM | 14.6µM
CC(C)c1ccc(Nc2n[nH]c(=S)s2)cc1 | n | u | n | n | 6.31µM | n
Cc1cc(C(=O)N2CCN(Cc3ccc4c(c3)OCO4)CC2)cs1 | n | n | n | n | n | n
O=C(NCCN1CCN(c2ccccc2)CC1)c1cccc(Br)c1 | u | u | u | n | n | 14.1µM
COc1ccc(NC(=O)[C@@H]2C[C@H](c3ccc(F)cc3)N([S+](=O)([O-])C3CC3)C2)cc1OC | x | x | x | x | n | x
O=C(c1ccccc1Cl)N(Cc1ccco1)Cc1ccco1 | 21µM | x | x | x | n | 15µM
CCN(Cc1ccccc1)C(c1cc2cc(C)ccc2[nH]c1=O)c1nnnn1CCOC (centres undefined) | n | n | n[9.24 µM] | n | u | u
CCc1ccc(/C=C2\SC(=S)N(CCC(=O)NCCCN3CCOCC3)C2=O)cc1 | u | u | u | -88 | u | u
CCOCCN1CCN(C2c3ccccc3CSc3ccccc32)CC1 (centres undefined) | u | u | u | -74 | u | u
Cc1c(NC(=O)C(C)(C)Oc2ccc(Cl)cc2)cccc1-c1nc2ncccc2o1 | 16.4µM | x | x | x | n | 23.1µM
N#C/C(=C\c1ccccc1)C(=O)NCc1ccc(F)cc1 | u | u | u | -98 | n | u
COc1cc(OC)cc(C(=O)Nc2ccc3oc(-c4ccc5ccccc5c4)nc3c2)c1 | x | x | x | x | n | x
COc1ccc(C2c3[nH]c4ccccc4c3CCN2Cc2cccn2-c2ncccn2)cc1C (centres undefined) | 15µM | 26µM | 23µM | n | n | 16µM
CCNC(=O)C1(C)CCCN1Cc1c(F)cccc1F (centres undefined) | u | u | n | n | u | 16µM
CCN(CC)c1ccc(/C=N/NC(=O)c2ccc3nc[nH]c3c2)c(O)c1 | 18.4µM | u | 2.06µM | n | x | u
O=C(CSc1nncn1-c1ccccc1)Nc1cccc(S(=O)(=O)N2CCCC2)c1 | x | x | x | x | n | x
COc1ccc(C(C(=O)NC(C)(C)C)N(C[C@H]2CC[C@@H]([C@@H]3CC[C@H](CO)O3)O2)C(=O)c2ccccc2)cc1 (some centres undefined) | n | n | n | n | n | n
CC(C)N(CCO)Cc1nc(N2CCOCC2)c2cc(Cl)ccc2n1 | u | x | x | x | u | 20.6µM
CCCCCCCCN1C(=O)[C@H](CC(=O)NCC2CCCCC2)C[C@@]2(C(=O)OC)CCCCC=C12 | 20.6µM | n | n | n | n | 16.4µM
O=C(NNC(=S)NC(=O)c1ccc(Br)cc1)c1cccc([N+](=O)[O-])c1 | 18µM | u | u | n | 40µM | 16µM
Cc1ccc(F)cc1C(=O)N1CCCCC1c1cc(C(=O)NC(C)C)no1 (centres undefined) | n | n | n | -56 | n | n
COc1cccc(N(C(=O)Cn2nnc(-c3ccc(Cl)cc3)n2)C(C(=O)NCC2CCCO2)c2ccc(C)cc2)c1 (centres undefined) | 16.4µM | n | n | n | n | 20.6µM
